# Bioassay records from PubChem BioAssay.
# TCR act – activators of T cell receptors. primary human leukocytes, anti-CD3, IL-2 HTRF, 48 h. Potency, µM (highest dose often 9.22 µM), usual class: activators. 330,000 tested, under 10 active. AID 504894
#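 48 hr co-incubation of compounds, a-CD3 beads and primary human leukocytes; IL-2 quantified homogeneously by HTRF with anti-IL-2 K and d2 conjugates.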
# PINK1 modulator – modulators of PINK1 expression | hit rate 0.2% among 410,000 | PINK1 immunofluorescence, high-content cytometry, 24 h | Potency, µM (doses to about 76.6 µM), actives largely listed as activators; active means well fitted activation curve with a large enough effect; inconclusive means small, poorly fitted or top-dose-only effect; cell line not stated here; further: nearly all actives have a fitted effect of over 65% in size
#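 Cells are seeded, rested 12 hours, then given compound at five concentrations or DMSO for 24 hours. After fixation, blocking and antibody staining, PINK1 amount and mitochondrial localization are scored; CCCP serves as control.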
# BRCA1 expr up – activators of BRCA1 expression; hit rate 1.1% among 380,000; MCF7-BRCA1-FFLuc reporter, luminescence, 48 h; response scale: scaled: vehicle 0%, 10 µM genistein 100%; AID 624202; Potency, µM (highest dose often 46.1 µM), usual class: activators; further: nearly all actives have a fitted effect of over 80% in size
#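 Activators of BRCA1 expression were detected as increased firefly luciferase luminescence in engineered MCF7 cells after 48 h compound incubation. Signals were scaled to genistein 10 microM as full activation.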
# Akt phos inh – blocks phosphorylation of Akt; hit rate 0.32% among 360,000; activity change, % for hits at 50 µM; Neuro2A IGF-stimulated pAkt S473 HTRF, 20 min; stronger effect = lower value; AID 651550; in the data active means activity change below about -80%; inconclusive means mostly about -51% to -80%
#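 Single-point screen (50 µM final compound) in Neuro2A cells stimulated 20 min with 6 nM IGF at 37 deg C. After lysis, Ser473-phosphorylated Akt read by HTRF (ex 330 nm, em 615/665 nm) as the 665/615 ratio.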
# Hits are given with their value; – = inactive; ? = inconclusive; · = not tested or not shown. Most compounds without a hit are left out; they make up all but 1.5% or so of the library. Unless noted, the call rests on the fitted dose curve; in most records, active means well fitted curve in the direction sought with a large enough effect; inconclusive means small, poorly fitted or top-dose-only effect, or another doubt; inactive means no such curve, though single readings can be large; an effect the other way counts as inactive or inconclusive.
SMILES,TCR act,PINK1 modulator,BRCA1 expr up,Akt phos inh
CN1CCCC(CN(C)C(=O)c2cnn(-c3nccc(-c4ccccc4C(F)(F)F)n3)c2C2CC2)C1 (centres undefined),·,–,·,·
CN(C(=O)COC(=O)c1ccccc1OCC(=O)Nc1ccc(Br)cc1)c1ccccc1,·,–,–,·
c1ccc(CCNc2nc3ccccc3s2)cc1,–,–,11.2µM,–
O=C(NC(NC(=S)Nc1c(Cl)cccc1Cl)C(Cl)(Cl)Cl)c1cccc([N+](=O)[O-])c1 (centres undefined),–,28.2µM,–,–
CCn1c(-c2cccnc2)nc2cc(NC(=O)COC)cc(C(=O)N3CC[C@@H]4CCCC[C@H]4C3)c21,·,–,·,·
COCCCNC(=O)CSc1nc2c(sc3ccccc32)c(=O)n1CCCC(=O)NCCOC,·,–,·,·
CCOC(=O)c1sc(-c2ccc(OC)cc2)cc1N,–,–,?,–
COc1ccc(/C=N/NC(=O)c2cccc(Br)c2)cc1Cn1cc(Cl)cn1,–,–,–,-103%
COc1ccc2nc(SCC(=O)C(C)(C)C)[nH]c2c1,–,–,7.9µM,–
O=C(Nc1cccc2ncccc12)c1cccc(F)c1,·,–,–,-107%
COc1ccc(C(=O)CC(=O)c2ccc(OC)cc2)cc1,·,–,–,–
COc1ccc(C2CC2C(=O)c2ccccn2)cc1 (centres undefined),–,–,8.91µM,–
CCN(C(=O)CSc1nnc(Nc2ccccc2)s1)C1CCS(=O)(=O)C1 (centres undefined),–,–,–,–
O=C1NCCCC1C(=O)Nc1cccc(C(F)(F)F)c1 (centres undefined),–,–,–,-102%
COc1ccc2oc(C(=O)C3CC3)c(N)c2c1,–,–,6.31µM,–
Cc1ccccc1-c1nnc(Cc2ccccc2)o1,–,–,2.82µM,–
COc1ccc(-c2csc(N(C)C(=O)c3ccco3)n2)cc1,·,–,7.08µM,–
COc1cc(CN2CCC3(CCC(CNC(=O)c4ccco4)O3)CC2)ccc1O (centres undefined),·,–,·,·
Cc1cc2nc(N)sc2cc1[N+](=O)[O-],–,·,12.6µM,–
CCC1(C2CCN(Cc3cccc4ccccc34)CC2)NC(=O)N(Cc2ccc3c(c2)OCO3)C1=O (centres undefined),·,–,·,·
Cc1ccc(/C=N/NC(=O)c2ccncc2)o1,–,–,–,–
CCOC(=O)c1nn(-c2ccc3c(c2)OCO3)cc1O,–,–,3.2µM,–
CC(=O)N1N=C(c2ccc(Cl)cc2)OC1c1ccc(C(C)C)cc1 (centres undefined),–,–,–,–
Cc1ccccc1-c1ccc(CN2CCc3nnc(CNC(=O)c4ccccn4)n3CC2)cc1,·,–,·,·
Nc1n[nH]c(N)c1N=Nc1ccc2c(c1)OCO2,–,–,10µM,–
SMILES,TCR act,PINK1 modulator,BRCA1 expr up,Akt phos inh
COc1ccc(NC(=O)/C=C/c2cccc(F)c2)cn1,–,–,7.1µM,–
O=C1CN(C(=O)COc2ccc(Cl)cc2)C(c2ccc(F)cc2)c2cc(Br)ccc2N1 (centres undefined),·,–,·,·
Cc1ccccc1NC(=O)N1C2CCCC1CC(NC(=O)C1CC1)C2 (centres undefined),–,–,–,–
O=C(Nc1ccc(F)cc1)c1ccccc1,–,–,11µM,·
CC(C)(O)C#Cc1ccc(CN2CCc3nnc(CNC(=O)c4cccc(F)c4)n3CC2)cc1,·,–,·,·
CC(CN1CCOCC1)OC(=O)c1ccc2c(c1)OCCO2 (centres undefined),–,–,7.94µM,–
C/C(=N\OC(=O)c1ccccc1)c1cc(-c2ccc(Cl)cc2)no1,–,–,2.8µM,–
CCC(COC)NC(=O)c1cnn(-c2ncc3c(n2)-c2ccccc2CC3)c1C (centres undefined),·,–,·,·
Cc1cnc(-n2ncc(C(=O)NCc3ccncc3)c2C2CC2)nc1-c1cccs1,·,–,·,·
COc1ccc(C(=O)NC(=S)NC(C)(C)C)cc1Br,–,–,11µM,–
CC(=O)NCCN=C(C)c1sc2ccccc2c1O,–,–,13µM,–
COc1cc(CNc2cccc3[nH]c(C(F)(F)F)nc23)cc(OC)c1,–,32µM,–,–
CC(=O)c1cc(C#N)c(SCC(=O)OC(C)C)nc1C,–,–,–,–
COc1ccc(Cc2nnc(-c3ccccc3)o2)cc1,–,–,13µM,–
